D1 ag = agonists of human D1 dopamine receptor; P21728; HEK293 T-REx D1 cells, calcium flux, agonist mode; activation, % at 2 µM; actives 1% (n = 360,000); AID 504660; in the data active means activation above about 30%; further: 0% is about no effect
Target sequence (P21728 whole entry, looked up): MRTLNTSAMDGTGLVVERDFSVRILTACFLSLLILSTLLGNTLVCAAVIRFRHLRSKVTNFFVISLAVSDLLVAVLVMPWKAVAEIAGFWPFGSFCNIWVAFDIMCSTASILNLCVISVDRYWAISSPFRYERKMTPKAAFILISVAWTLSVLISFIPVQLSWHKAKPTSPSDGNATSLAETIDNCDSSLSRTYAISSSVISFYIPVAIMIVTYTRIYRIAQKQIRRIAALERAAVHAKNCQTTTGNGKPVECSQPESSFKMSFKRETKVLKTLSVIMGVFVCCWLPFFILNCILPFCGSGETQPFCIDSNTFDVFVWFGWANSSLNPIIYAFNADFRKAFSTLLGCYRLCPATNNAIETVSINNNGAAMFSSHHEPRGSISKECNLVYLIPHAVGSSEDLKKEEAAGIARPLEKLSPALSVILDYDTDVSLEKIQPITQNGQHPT
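Inducible HEK293 T-REx D1 cells, force-coupled to calcium signalling, were plated at 4000 cells/well with tetracycline and held overnight at 30 C. After no-wash calcium dye loading, compound-evoked calcium rise over 180 s flagged agonists.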
D1 PAM = enhances dopamine response at the human D1 receptor; P21728; HEK293 TREx D1 cells, calcium flux, dopamine EC20 potentiation; actives 0.036% (n = 360,000); potentiation, % at 10 µM; AID 504651; in the data active means potentiation above about 30%; further: 0% is about no effect
DRD3 agonist = activates the human D3 dopamine receptor; actives 0.58% (n = 410,000); D3R DiscoveRx beta-arrestin cells, luminescence, 90 min; max activation, %; P35462; in the data active means max activation above about 30%; further: 0% is about no effect
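Agonist mode: compounds and dopamine controls were applied to plated cells for 90 min at 37 degrees C after an overnight attachment at 1500 cells/well. Luminescent read-out followed 30 - 60 minutes at room temperature with DiscoveRx detection reagent.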
D3 antag = D3 dopamine receptor (human) antagonism; P35462; D3R cells, DiscoveRx beta-arrestin luminescence, antagonist mode; hits give low values; actives 2.5% (n = 360,000); max response, negative = inhibition, %; AID 652054; in the data active means max response below about -50%; inconclusive means no clear call, values can overlap the other calls; further: on the % scale 0 is the no-effect control and ±100 the full control effect
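Cells plated overnight at 1500 cells/well, then exposed to library compounds with dopamine controls for 90 minutes at 37 degrees C. DiscoveRx reagent added for 30–60 minutes at room temperature; luminescence read, quantitative HTS format.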
D1 antag = blocks dopamine activation of the human D1 receptor; HEK293 TREx D1 cells, calcium flux, dopamine EC80; hits give low values; P21728; activity change, negative = inhibition, % at 10 µM; actives 3.2% (n = 360,000); AID 504652; in the data active means activity change below about -30%; further: on the % scale 0 is the no-effect control and ±100 the full control effect
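Calcium flux readout: force-coupled, inducible Hek293 Trex D1 line, cells induced overnight at 30 C with tetracycline, dye-loaded 30–90 min at RT. Antagonism scored against EC80 dopamine challenge given 180 s after compound.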
* = called active by the depositor; ? = inconclusive; . = no result shown. The list is not random: actives were taken first. Their share in the collection is about 6.1%.

SMILES | D1 ag | D1 PAM | DRD3 agonist | D3 antag | D1 antag
Cc1cc(CN2CCN(c3cccc(C)c3C)CC2)cs1 | 13 | -8 | -33 | . | 12
O=C(Cc1ccc2c(c1)OCCO2)N1CCN(S(=O)(=O)c2cccs2)CC1 | 15 | -12 | -5 | -9 | -35*
Cc1nnc(SCC(=O)Nc2ccccc2)c2ccccc12 | 3 | -3 | -1 | 2 | 11
Cc1ccc(-c2noc(CCC(=O)N(C)c3ccccc3F)n2)cc1 | 9 | -2 | -2 | . | 7
COc1ccccc1S(=O)(=O)c1ccccc1[N+](=O)[O-] | 4 | 0 | -11 | -12 | -3
O=C(COC(=O)c1cc([N+](=O)[O-])ccc1Cl)NC1CCCC1 | 0 | -5 | -6 | 2 | -2
CC(C)n1nnnc1SCC(=O)N1N=C(c2cccs2)CC1c1cccs1 (centres undefined) | 7 | . | 5 | 21 | -7
O=C(NCCCN1CCOCC1)c1cccc(S(=O)(=O)N2CCc3ccccc3C2)c1 | -2 | 2 | -17 | -57* | 1
CCOc1ccccc1NC(=O)CCc1c(C)nn(-c2ccc(N3CCOCC3)nn2)c1C | 0 | -9 | -1 | . | -68*
Cc1cc(C(=O)N/N=C/c2sccc2C)no1 | 4 | -3 | -24 | -13 | -2
Cc1oc(-c2cccc(Cl)c2)nc1CN1CCC(C(=O)N2CCN(c3ccccn3)CC2)CC1 | . | . | -13 | -51* | .
O=C(COC(=O)c1nc(Cl)ccc1Cl)NC1CCCCCC1 | 9 | -4 | -9 | 15 | -31*
COC(=O)C1Cc2c([nH]c3ccccc23)C2(CCN(Cc3ccccc3)CC2)N1 (centres undefined) | 58* | -4 | -23 | -93* | -39*
CC1C/C(=C/c2ccccn2)C(=O)/C(=C/c2ccccn2)C1 (centres undefined) | 0 | -6 | -22 | -60* | -6
CCCCN1C(=O)C(O)(CC(=O)c2ccc(C(C)(C)C)cc2)c2ccccc21 (centres undefined) | 28 | -5 | 3 | . | -49*
CN(C)CCCN(C(=O)COc1ccccc1)c1nc2cc3c(cc2s1)OCO3 | 36* | -2 | -7 | -22 | -29
Cc1ccc(Cn2c(=O)c3cccnc3n(CC(=O)Nc3cc(Cl)ccc3C)c2=O)cc1 | 0 | 1 | 0 | . | 3
CC(C)CNC(=O)COC(=O)c1n[nH]c2ccccc12 | 2 | 4 | 2 | 8 | -51*
Fc1ccc(C2CC(c3ccc(F)cc3)n3ncnc3N2)cc1 (centres undefined) | 2 | 2 | 3 | -9 | 1
O=C(NCc1ccco1)c1ccc2c(c1)N(Cc1cccc(Cl)c1)C(=O)c1ccccc1S2=O (centres undefined) | 3 | -1 | 59* | . | -7
CCC(SC1=NCCS1)C(=O)Nc1ccc(S(N)(=O)=O)cc1 (centres undefined) | 8 | -12 | -15 | -22 | -46*
CCOC(=O)c1ccc(NC(=S)NCCCN2CCOCC2)cc1 | 5 | -2 | -8 | -9 | -12
Cc1c(C)n(Cc2ccccc2)c2ccc(C(=O)NCc3ccco3)cc12 | 7 | -8 | -14 | . | -70*
NC(=O)C1CC(=O)N(c2ccc(OCc3ccc(Cl)cc3)cc2)C1 (centres undefined) | 18 | -6 | 4 | -1 | -39*
Cc1cc(SCC(=O)Nc2ccc(O)cc2)n2ncc(-c3ccccc3)c2n1 | 2 | -5 | 15 | 10 | -16
SMILES | D1 ag | D1 PAM | DRD3 agonist | D3 antag | D1 antag
COc1cc([N+](=O)[O-])cc(/C=C2/SC(=S)N(Cc3ccccc3)C2=O)c1O | 110* | 0 | 2 | 14 | -3
CO[C@]12C[C@@H](COC(=O)c3cncc(Br)c3)CN(C)[C@@H]1Cc1cn(C)c3cccc2c13 | . | . | -19 | . | .
Cc1ccsc1CN(C(=O)COc1ccc(Cl)cc1)C1CCS(=O)(=O)C1 (centres undefined) | 3 | -1 | 1 | . | 3
CCc1ccc(NC(=O)c2cnc(N3CCN(c4ccccn4)CC3)c3ccccc23)cc1 | 2 | -2 | 21 | 6 | -40*
N#CC(C#N)=C(N)/C(C#N)=C/c1cc(O)c(O)c(O)c1 | 30* | 2 | 7 | 1 | -20
COC(=O)c1cc2occc2n1Cc1ccc(F)cc1Cl | 1 | -3 | 4 | . | 10
CC(=O)c1cccc(CN2CCCC(C(=O)c3ccc4c(c3)OCO4)C2)c1 (centres undefined) | 7 | -3 | -10 | -23 | -13
CCN(CC)c1ccc(/C=N/n2c(-c3ccccc3Br)n[nH]c2=S)cc1 | 3 | -3 | -34 | -71* | 27
Cc1ccc(Nc2c(-c3ccccn3)nc3cccc(C)n23)cc1 | 1 | 4 | -27 | -82* | 6
Cc1cc(C)cc(NS(=O)(=O)c2ccc3c(c2)CCCN3C(=O)C2CCC2)c1 | 0 | 0 | 3 | . | 6
CSc1ccc(CCNC(=O)CCn2c(=O)c3cccn3c3cccnc32)cc1 | 0 | 1 | 2 | . | 0
CON(C)C(=O)CC(CNC(=O)OC(C)(C)C)c1ccc(Cl)cc1 (centres undefined) | . | . | 2 | 16 | .
CCOC(=O)c1nnn2c1nc(N1CCCCC1)c1ccccc12 | -1 | 7 | -3 | 14 | -42*
COc1cc(NC(=O)C2=CC(c3ccc(F)cc3)=NS(=O)(=O)N2C)cc(OC)c1OC | 7 | -4 | -3 | . | -4
O=C(/C=C/c1cccnc1)c1ccc(NC(=O)c2cccc(Br)c2)cc1 | 2 | 0 | -6 | ? | -10
CC(OC(=O)c1nc(-c2ccccc2)n(-c2ccccc2)n1)C(=O)Nc1cc(Cl)cc(Cl)c1 (centres undefined) | 0 | 7 | -10 | 0 | 12
COc1ccc(NC(=O)CN2CCC(C(N)=O)CC2)cc1 | -1 | -7 | 2 | -5 | -15
O=C(CCN=C1NS(=O)(=O)c2ccccc21)OCc1nnc(-c2ccc([N+](=O)[O-])cc2)o1 | . | . | 4 | 1 | .
O=[S+]([O-])(c1ccc2nsnc2c1)N1CCN([S+](=O)([O-])c2c(F)cccc2F)CC1 | 2 | -3 | . | . | 8
Cc1cccc(C)c1NC(=O)C(NC=O)c1ccccc1Cl (centres undefined) | 1 | 2 | -3 | -20 | -83*
CCn1c(=O)c(C(=O)Nc2nc3ccccc3[nH]2)c(O)c2ccccc21 | 1 | -8 | 4 | -62* | 0
O=c1[nH]c2ccc(NCc3ccc(-c4cccc(Cl)c4)o3)cc2[nH]1 | 37* | -1 | 3 | . | -22
Cc1c(C(=O)NCc2ccccc2CN2CCCC2)oc2ccccc12 | 0 | -17 | -22 | -12 | -43*
O=C(CSc1nnc2scc(-c3ccc(Cl)cc3)n12)Nc1ccc(F)cc1 | 1 | 1 | 0 | . | 3
CC(C)CN1CCC(=O)N([C@H](CO)c2ccccc2)CC1 | 5 | -3 | 0 | 51 | -1
O=C(NCCNC1CCC(c2ccccc2)CC1)c1cccs1 (centres undefined) | 13 | -3 | -11 | -54* | 4
O=[N+]([O-])c1cc(C(F)(F)F)ccc1-n1nnc2ccccc21 | 0 | 1 | 8 | 6 | 14
COc1ccc(C(=S)Nc2ccc(C)cc2)cc1 | 2 | -8 | -11 | -67* | -21
